Assay outcomes as filed in PubChem BioAssay.
Sampled rows, rich in hits. Any-hit rate of the full collection: about 1.4%.
Rango-impB inh = Rango-importin beta binding inhibition; 0.031% of 340,000 active; Rango CFP/YFP FRET sensor + importin beta, 45 min; AID 540263; Q14974; Potency, µM (series often up to 92.2 µM); note: nearly all actives have a fitted effect of over 15% in size
Target sequence (Q14974 whole entry, looked up): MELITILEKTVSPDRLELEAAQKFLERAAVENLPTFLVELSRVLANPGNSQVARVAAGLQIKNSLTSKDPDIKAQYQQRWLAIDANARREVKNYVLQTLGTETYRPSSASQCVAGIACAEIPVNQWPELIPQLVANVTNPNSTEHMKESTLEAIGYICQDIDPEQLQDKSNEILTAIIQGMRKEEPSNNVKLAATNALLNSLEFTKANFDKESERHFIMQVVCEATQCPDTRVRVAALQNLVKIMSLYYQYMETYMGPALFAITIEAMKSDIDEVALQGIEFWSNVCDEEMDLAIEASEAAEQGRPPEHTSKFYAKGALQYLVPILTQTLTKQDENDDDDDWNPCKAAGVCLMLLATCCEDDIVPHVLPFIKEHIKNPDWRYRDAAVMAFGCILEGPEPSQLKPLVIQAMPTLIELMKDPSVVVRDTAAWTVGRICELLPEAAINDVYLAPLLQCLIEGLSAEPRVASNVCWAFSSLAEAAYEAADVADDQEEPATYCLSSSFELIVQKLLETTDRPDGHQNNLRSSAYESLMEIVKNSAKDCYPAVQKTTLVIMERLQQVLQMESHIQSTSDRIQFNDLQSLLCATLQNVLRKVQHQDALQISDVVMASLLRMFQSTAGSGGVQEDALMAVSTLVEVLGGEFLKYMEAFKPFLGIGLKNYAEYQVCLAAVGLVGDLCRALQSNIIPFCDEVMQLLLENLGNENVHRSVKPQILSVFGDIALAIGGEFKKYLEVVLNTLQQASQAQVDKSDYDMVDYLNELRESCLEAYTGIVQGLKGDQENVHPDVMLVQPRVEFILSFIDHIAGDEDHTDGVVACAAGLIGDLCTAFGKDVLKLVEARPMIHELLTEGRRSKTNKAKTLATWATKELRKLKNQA
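FRET biosensor Rango (snurportin 1 IBB between N-terminal EYFP and C-terminal Cerulean), 50 nM in PBS/1 mM DTT/0.02% Tween-20/0.1% BSA, preincubated 5 min RT with compound; 0.125 microM importin beta added, 45 min RT, CFP/YFP FRET ratio read.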
CCT modulator = modulators of cytosolic chaperonin (CCT/TRiC) activity; purified chaperonin ATPase assay, HTRF ADP detection, 30 min; activity change, % (concentration not given with the values), hits read low; 0.3% of 360,000 active; AID 651819; in the data active = activity change below about -30%
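Nucleotide hydrolysis assay: TRiC at 20–40 nM final (set by batch activity) with 10 uM ATP, 30 min at 37 °C, in presence of 76 uM compound. Detection by competitive ADP HTRF, 30 min ambient.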
MmCpn inh = blocks the Methanococcus maripaludis chaperonin Mm-Cpn | purified Mm-Cpn ATPase, ADP Transcreener TR-FRET | 0.031% of 330,000 active | Potency, µM (top dose mostly 76.9 µM), usual class: inhibitors; active = well fitted inhibition curve with a large enough effect; inconclusive = small, poorly fitted or top-dose-only effect; note: nearly all actives have a fitted effect of over 80% in size
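Eu-cryptate anti-ADP/ADP-d2 competition gives a ratio inversely related to ADP. Enzyme at 25 nM was pre-exposed to compound for 10 min, then given 10 uM ATP for 30 min, 37°C throughout.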
KCNH2 3.1 block = blocks the human KCNH2 3.1 channel isoform; U2OS KCNH2 3.1, thallium flux FluxOr; stronger effect = lower value; activity change, % (tested at about 1.8 µM); 0.95% of 340,000 active;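 active = maximum activity change below -70%; inconclusive = maximum activity change from -70% to -50%; inactive = maximum activity change above -50%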;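 note: thallium influx rate constant from kinetic fluorescence after stimulation buffer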
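Channel expression came from 3.1 mutant virus (1.77 x 10^8 /mL) applied to suspended U2OS cells for 4 h. Flux was tracked with FluxOr dye plus Red40 quencher, and kinetic rate constants normalized to controls.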
KCNH2 WT inh = blocks the wildtype human KCNH2 potassium channel; Q12809; U2OS, BacMam KCNH2, thallium flux FluxOr; stronger effect = lower value; activity change, % at 1.84 µM; 0.37% of 340,000 active;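 active = maximum activity change below -70%; inconclusive = maximum activity change between -70% and -50%; inactive = maximum activity change above -50%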
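U2OS cells were transduced with wild-type KCNH2 virus (2.03 x 10^8 / mL) for 4 h at room temperature, then cultured overnight at 37 C. Thallium flux was read with FluxOr dye. Rate constants were normalized to DMSO controls.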
Rango release inh = inhibition of RanGTP-driven Rango-importin beta dissociation. 0.071% of 340,000 active. O95149+P62826. Biochemical FRET Rango-importin beta, RanGTP-induced dissociation. Potency, µM (titrated, usually from 46.1 µM); note: nearly all actives have a fitted effect of over 45% in size
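Rango FRET biosensor (snurportin-1 IBB flanked by N-terminal EYFP and C-terminal CFP10) at 0.1 uM, with 0.25 uM importin beta in PBS, 1mM DTT, 0.02% Tween-20, 0.1% BSA. 0.6 uM Ran, 2mM GTP and 0.2 uM RCC1 were then added for 45 min at room temperature. Inhibition read as loss of FRET rise.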
Numbers stand for hits; i = inactive; ? = inconclusive; nt = not tested or not shown. Unless noted, calls come from the whole dose curve.

SMILES	Rango-impB inh	CCT modulator	MmCpn inh	KCNH2 3.1 block	KCNH2 WT inh	Rango release inh
O=c1cc(CN2CCN(Cc3ccccc3)CC2)c2ccc(O)cc2o1	?	i	i	-85	?	?
NCCCn1c(C(=O)c2cc(Cl)c(N)c(Cl)c2)c2ccc(C(F)(F)F)cc2[n+]1[O-]	i	i	i	-125	i	i
CC(OC(=O)c1cc(Br)ccc1O)C(=O)Nc1ccc(S(=O)(=O)N2CCCC2)cc1 (centres undefined)	i	i	i	-91	i	i
CC1(C)O[C@@H]2[C@H](O1)[C@@H](CO)O[C@H]2n1cnc2c(=O)[nH]cnc21	i	-49	i	i	i	i
O=C(O)C1C2C=CC(C2)C1C(=O)NCCCN1CCCC1=O (centres undefined)	i	i	i	i	-128	i
Fc1cnc(N/N=C/c2ccc(-c3ccc(Br)cc3)o2)nc1N1CCOCC1	i	i	i	i	i	i
Cc1ccc2nc(SCC(=O)N(C)C3CCS(=O)(=O)C3)[nH]c2c1 (centres undefined)	i	i	i	-198	i	i
c1ccc(CSc2nnc3ccc(-c4ccncc4)nn23)cc1	i	i	i	i	i	i
O=C(CC(c1ccco1)C1CCCCC1=O)c1ccco1 (centres undefined)	i	-38	i	i	i	i
Cc1nonc1C1CCCN1Cc1nc(-c2ccccc2Cl)oc1C (centres undefined)	i	i	i	-94.1	i	i
NCCCn1c(C(=O)c2cc(Cl)c(N)c(Cl)c2)c2ccc([N+](=O)[O-])cc2[n+]1[O-]	i	i	i	i	i	i
Cc1ccccc1NC(=O)CN1C(=O)NC2(CCCCC2)C1=O	i	i	i	i	i	i
Cc1cc(C)c(S(=O)(=O)NCCn2c(C)cc3ccccc32)c(C)c1	?	i	35µM	i	i	?
Cc1ccc2c(c1)c1c3n2CCN(C=O)C3CCC1 (centres undefined)	i	i	i	i	i	i
O=C(NCCS(=O)(=O)c1ccc(Cl)cc1)c1ccc(F)cc1	i	i	i	i	i	i
CCOc1ccc(C2=Nn3c(nnc3-c3ccccc3)SC2)cc1Cl	i	i	i	-203	i	i
Cc1cc(S(=O)(=O)N2CCCC(N(C)CCc3ccccn3)C2)c(C)cc1Cl (centres undefined)	i	-75	i	i	i	i
CCCC(=O)N1CCN(c2ccc(NC(=O)c3cccs3)cc2Cl)CC1	i	i	i	i	i	i
CCC(=O)N1CCN(c2ccccc2NC(=O)Cc2ccc(Cl)cc2)CC1	i	i	i	i	i	i
O=C(CNC(=O)c1ccccc1C(F)(F)F)N/N=C/c1cccs1	i	i	i	i	i	i
O=[N+]([O-])c1ccc(/C=C/C2=NN(c3ccccc3)C(c3ccco3)C2)o1 (centres undefined)	i	i	i	-73	i	i
O=C(NCc1ccco1)C1CCN(c2nc3ccccc3n2Cc2ccccc2F)CC1	i	i	i	-105	?	i
O=C(NC1CCN(C(=O)Nc2cccc(Cl)c2)CC1)C1CCCCC1	i	i	i	-73	i	i
COc1ccccc1/C=C(/CC(=O)NCc1ccccc1)c1nc2ccccc2s1	i	-33.9	i	i	i	i
Cc1csc(=Nc2ccc(S(=O)(=O)N3CCOCC3)cc2)n1Cc1ccco1	i	i	i	i	i	?
SMILES	Rango-impB inh	CCT modulator	MmCpn inh	KCNH2 3.1 block	KCNH2 WT inh	Rango release inh
COc1ccc(-n2ncc3c(NCCCN4CCOCC4)ncnc32)cc1	i	i	i	i	i	i
CCc1nccn1S(=O)(=O)c1ccc2ccc(C)cc2c1	i	i	i	-71.2	i	i
O=S(=O)(Nc1ccc(S(=O)(=O)Nc2nccs2)cc1)c1ccc(Br)cc1	i	i	i	i	i	i
CCOC(=O)Cc1csc(N/N=C\c2ccccc2OC)n1	i	i	i	i	i	i
O=C(Nc1nc(-c2ccc3ccccc3c2)cs1)C1CCN(S(=O)(=O)c2cccs2)CC1	?	-51	i	i	i	i
COc1ccc(/C=C/C(=O)Nc2ccccc2C(=O)O)cc1	i	-36.0	i	i	i	i
NC(=O)CCCn1c(C(=O)c2cc(Cl)c(N)c(Cl)c2)c2ccc(C(F)(F)F)cc2[n+]1[O-]	i	i	i	-85	i	i
